In PubChem BioAssay (EPA / NIEHS):
“And” between values parts separate entries of the source, which are not always exact repeats. Equal values may be shown once. The source holds several records for some structures; these can differ, active in one and inactive in another. The source made the active and inactive calls. Rule for the calls: active = hit-call score of the fitted dose curve at least 0.9, where 1 is the maximum; inactive = score below 0.9.

Assay: ATG_DR4_LXR_CIS: Attagene CIS-FACTORIAL HepG2 Assay for human Liver X Receptor (LXR), DR4 submotif (AID 2282929)
Conditions: HepG2 Attagene DR4 cis-reporter, mRNA transcription; actives raise or lower the signal
Method: ATG_CIS is a cell-based, multiplexed-readout assay that uses HepG2, a human liver cell line, with measurements taken at 24 hours after chemical dosing in a 24-well plate.ATG_DR4_LXR_CIS is one of 52 assay component(s) measured or calculated from the ATG_CIS assay. It is designed to make measurements of mRNA induction, a form of inducible reporter, as detected with fluorescence intensity signals by Reverse transcription polymerase chain reaction (RT-PCR) and Capillary electrophoresis technology.Data from the assay component ATG_DR4_LXR_CIS was analyzed into 1 assay endpoint. This assay endpoint, ATG_DR4_LXR_CIS, was analyzed with bidirectional fitting relative to DMSO as the negative control and baseline of activity. Using a type of inducible reporter, measures of mRNA for gain or loss-of-signal activity can be used to understand the reporter gene at the transcription factor-level as they relate to the gene NR1H2 and NR1H3. Furthermore, this assay endpoint can be referred to as a primary readout, because this assay has produced multiple assay endpoints where this one serves a reporter gene function. To generalize the intended target to other relatable targets, this assay endpoint is annotated to the nuclear receptor intended target family, where the subfamily is non-steroidal.
Human liver HepG2 cells are transiently transfected with multiple reporter transcription units (MRTUs) in 6-well plates using FuGene 6 reagent (Roche; 3 ml FuGene/1 mg DNA). The MRTU constructs are regulated by a cis-regulating element (promoter). […] A major difference between the CIS and TRANS system is that in CIS activities of endogenous TFs are measured, whereas the TRANS assay evaluates changes in activities of exogenous, chimeric NR-Gal4 proteins. […] At the end of 24 hour incubation, total RNA was isolated using TriZol reagent (Invitrogen). The isolated RNA is then reverse-transcribed using oligo(dT) primer and Mo-MLV reverse transcriptase (Invitrogen) with DNAse I (Ambion) treatment for 30 min. The one-tenth of the produced cDNA was amplified by PCR using Taq DNA polymerase (Invitrogen) and two reporter sequence-specific primers. The PCR products were fluorescently labeled by primer extension with 6-arboxyfluorescein (6-FAM) 5'-labeled reporter sequence-specific primer (2 min at 95 C, 20 s at 68 C and 10 min at 72 C) and these products were digested with 5U of HpaI (New England Biolabs) for 2h at 37 C. The fragments were purified using Qiaquick PCR columns (Qiagen), analyzed on an ABI 3130xL genetic analyzer (Applied Biosystems) with peak positions identified by using a set of X-rhodamine (ROX)-labeled MapMarker1000 molecular weight standards (BioVentures). The raw capillary electrophoresis data was processed using Attagraph software (Attagene).

Row | Structure (SMILES) | outcome | AC50
1 | FC(F)(I)C(F)(F)C(F)(F)C(F)(F)C(F)(F)C(F)(F)I | inactive | 
2 | CC1=C(/C=C/C(C)=C/C=C/C(C)=C/C(=O)O)C(C)(C)CCC1 | inactive | 0.763 µM (active)
3 | O=C(O)Cc1cc(I)c(Oc2cc(I)c(O)c(I)c2)c(I)c1 | inactive | 14.9 µM (active)
4 | CCc1ccc(CCOc2ccc(CC3SC(=O)NC3=O)cc2)nc1 (stereo not given) | inactive | 
5 | CCN(CC)CCNc1ccc(CNC=O)c2sc3ccc(OC)cc3c(=O)c12 | inactive | 
6 | CCCCC(CC)COC(=O)CCCCC(=O)OCc1ccccc1 (stereo not given) | inactive | 
7 | Cc1oc(-c2ccccc2)nc1CCOc1ccc(C[C@H](Nc2ccccc2C(=O)c2ccccc2)C(=O)O)cc1 | inactive | 
8 | CCCCC(CC)COC(=O)CCCCC(=O)OCC(CC)CCCC (stereo not given) | inactive | 
9 | Cc1ccc(S(=O)(=O)O)c(C)c1 | inactive | 
10 | CC[C@H](C)[C@@H](C(=O)O)n1sc2ccccc2c1=O | inactive | 
11 | CCCCOCCO | inactive | 
12 | NCC(F)(F)C(F)(F)C(F)(F)C(F)(F)C(F)(F)C(F)(F)C(F)(F)F | inactive | 
13 | OCCC(F)(F)C(F)(F)C(F)(F)C(F)(F)C(F)(F)C(F)(F)C(F)(F)C(F)(F)F | inactive | 40.1 µM (active)
14 | CCCCCCCCC(=O)O | inactive | 
15 | COc1ccc([N+](=O)[O-])cc1N | inactive | 
16 | O=C1OC2(c3ccccc31)c1cc(Br)c(O)c(Br)c1Oc1c2cc(Br)c(O)c1Br | inactive | 

Row | Structure (SMILES) | outcome | AC50
17 | CC(O)C(=O)O (stereo not given) | inactive | 
18 | CCCCCCCC(=O)O | inactive | 
19 | NC(=O)N1C(=O)C(C(=O)c2cc(Cl)cs2)c2cc(F)c(Cl)cc21 (stereo not given) | inactive | 
20 | CCC(C)(C)C1CCC(O)CC1 (stereo not given) | inactive | 172 µM (active)
21 | OC1CCC(C2CCCCC2)CC1 (stereo not given) |  | 158 µM (active) [middle of 4 runs]
22 | COc1cc(CCC(=O)CC(=O)CCc2ccc(O)c(OC)c2)ccc1O | inactive | 
23 | c1ccc2cc3c(ccc4ccccc43)cc2c1 | inactive | 1.7 µM (active) and 1.25 µM (active) and 3.19 µM (active)
24 | C=C(C)C(=O)OCCC(F)(F)C(F)(F)C(F)(F)C(F)(F)C(F)(F)C(F)(F)F | inactive | 
25 | CCCOC(=O)c1ccc(O)cc1 | inactive | 26.1 µM (active)
26 | OCCC(F)(F)C(F)(F)C(F)(F)C(F)(F)C(F)(F)C(F)(F)F | inactive | 182 µM (active)
27 | Cc1cc(C)c(O)c(C)c1 | inactive | 
28 | CC[C@H](c1ccc(O)cc1)[C@@H](CC)c1ccc(O)cc1 | inactive | 11.1 µM (active) and 11 µM (active)
29 | CC(C)(C)c1cc(C(C)(C)C)c(O)c(C(C)(C)C)c1 | inactive | 
30 | ClC1=C(Cl)C(Cl)(Cl)C(Cl)=C1Cl | inactive | 6.59 µM (active)
31 | CC(O)CO (stereo not given) | inactive | 
